{"source": "PubChem BioAssay (EPA / NIEHS)", "note": "Activity calls are given as the source filed them. How the source made its calls: active means hit-call score of the fitted dose curve at least 0.9, where 1 is the maximum; inactive means score below 0.9."}
{"read-out": "catalase (CAT), CAT (gene 847)", "test": "LTEA_HepaRG_CAT: Life Technologies and Expression Analysis (LTEA) Assay for catalase (CAT) using HepaRG (AID 2283452);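 on AC50: TaqMan qRT-PCR signal normalized to ACTB GAPDH and POLR2A housekeeping genes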", "conditions": "mRNA level, 48 h; actives raise or lower the signal", "experimental": "LTEA_HepaRG is a cell based, multiplexed-readout assay that uses HepaRG, a human liver cell line, with measurements taken at 48 hours after chemical dosing on a 96-well plate.LTEA_HepaRG_CAT is one of 102 assay component(s) measured in the LTEA HepaRG cell culture assay. It is a marker of Oxidative Stress.Data from the assay component LTEA_HepaRG_CAT was analyzed into 1 endpoint. This assay endpoint, LTEA_HepaRG_CAT, was analyzed with bidirectional fitting relative to DMSO as the negative control and baseline of activity. Using a type of inducible reporter, measures of mRNA induction for gain or loss-of-signal activity can be used to understand regulation of transcription factor activity. To generalize the intended target to other relatable targets, this assay endpoint is annotated to the catalase intended target family, where the subfamily is oxidative stress.\nA total of 1060 chemcials from the ToxCast library were tested in eight-point concentration-response experiments. Cell culture and cytotoxicity assays were conducted at Thermo Fisher Scientific's Custom Services facility (Madison, WI). A single lot of human HepaRG cells (Thermo Fisher Scientific, Frederick, MD) was used for the cell culture experiments. 96-well format collagen type I coated plates of human HepaRG cells were prepared using established methods. Briefly, cryopreserved HepaRG cells were thawed, plated at a density of approximately 100,000 cells/well in HepaRG Thaw, Plate, and General Purpose media (HPRG770, Thermo Fisher Scientific), and incubated for 48 hours. 0.5% DMSO was selected as vehicle control to balance the requisite need of DMSO in HepaRG cultures to maintain differentiation (for example, baseline metabolism, proportions of hepatocytes vs. cholangiocytes), while enabling further hepatic receptor pathway activation (for example, PXR and CAR) in response to chemical exposure. 48 hours after plating, the culture medium was replaced with HepaRG Serum-Free Incudtion Media. Cells were exposed to each test chemical in duplicate and maintained in CO2 incubators for another 48 hours. Chemical plates were thawed to room temperature and 200x concentrations of treatment groups were prepared. 8-point conentration-reponse curves were made with the highest exposure at 100 uM, followed by half-log dilutions, all in 0.5% DMSO. Each test plate contained variouse controls, induction positive controls (1mM phenobarbital), cytotoxicity positive controls ([…] aflatoxin B1), vehicle controls (0.5% DMSO), and total lysis controls (0.5% DMSO). Cell morphology images were taken using an Essen IncuCyte FLR automated microscope, with six 96-well plates imaged in about 24 minutes. Images were captured and exported and JPEG files. Spent culture media was transfered to black-well plates for the LDH assay, and remaining media was sorted at -80 C for later use. Cells were treated with RLT buffer and frozen until shipped for gene expression analysis. Total RNA was isolated from the cell suspension in 75 uL of Buffer RLT (Qiagen, Germantown, MD 20874) by Quintiles/Expression Analysis (Durham, NC) using a custom isolation procedure. Total RNA from each plate well was transferred to a preamplification plate. Fluidigm's 96.96 Dynamic ArrayTM (Fluidigm, Amsterdam, the Netherlands) technology was used for gene expression analyses by quantitative reverse transcription polymerase chain reaction (qRT-PCR, performed by Quintiles/Expression Analysis, Durham, NC)89. Standard TaqManTM Assays (Applied Biosystems/ThermoFisher Scientific, Foster City, CA) were used to assess the expression of 93 genes selected based on their selectivity and sensitivity to important hepatic receptors known to be modulated by environmental chemicals; importance in human hepatocyte functionality; and hepatotoxicity. […]"}
{"smiles": "CCC(C)(c1ccc(O)cc1)c1ccc(O)cc1", "outcome": "inactive"}
{"smiles": "ClC(Cl)=C(c1ccc(Cl)cc1)c1ccc(Cl)cc1", "outcome": "inactive"}
{"smiles": "Cc1cccc(C)c1N", "outcome": "inactive"}
{"smiles": "CCC(C)(CC)c1cc(NC(=O)c2c(OC)cccc2OC)on1", "outcome": "inactive"}
{"smiles": "O=C(NC(=O)c1cc(F)c(F)cc1Cl)Nc1cc(F)ccc1N1CCC(C(=O)O)CC1", "outcome": "inactive"}
{"smiles": "COS(=O)(=O)OC", "outcome": "inactive"}
{"smiles": "CCOCCOC(C)=O", "outcome": "inactive"}
{"smiles": "CCCCCCOC(=O)c1ccccc1C(=O)OCCCCCC", "outcome": "inactive"}
{"smiles": "Nc1ccc(-c2ccc(N)cc2)cc1", "outcome": "inactive"}
{"smiles": "NS(=O)(=O)C(F)(F)C(F)(F)C(F)(F)C(F)(F)C(F)(F)C(F)(F)C(F)(F)C(F)(F)F", "AC50": "9.12 µM (active)"}
{"smiles": "CCSC(=O)N(CC)C1CCCCC1", "outcome": "inactive"}
{"smiles": "ClC1=C(Cl)[C@]2(Cl)[C@@H]3[C@@H](Cl)[C@H]4O[C@H]4[C@@H]3C1(Cl)C2(Cl)Cl", "outcome": "inactive"}
{"smiles": "c1ccc(-c2ccccc2)cc1", "outcome": "inactive"}
{"smiles": "CCCCCCCCOC(=O)c1ccccc1C(=O)OCCCCCCCC", "outcome": "inactive"}
{"smiles": "CC#Cc1cc(C)nc(Nc2ccccc2)n1", "outcome": "inactive"}
{"smiles": "O=NN(c1ccccc1)c1ccccc1", "outcome": "inactive"}
{"smiles": "Cc1ccc(O)c(C)c1", "outcome": "inactive"}
{"smiles": "C=CC(=O)NCNC(=O)C=C", "outcome": "inactive"}
{"smiles": "CCC(=O)O[C@H]1CC[C@H]2[C@@H]3CCC4=CC(=O)CC[C@]4(C)[C@H]3CC[C@]12C", "outcome": "inactive"}
{"smiles": "CCNc1nc(NC(C)C)nc(SC)n1", "outcome": "inactive"}
{"smiles": "CC(c1ccc(O)cc1)(c1ccc(O)cc1)c1ccc(O)cc1", "AC50": "50 µM (active)"}
{"smiles": "Clc1ccc(C(Cl)(Cl)Cl)cc1", "outcome": "inactive"}
{"smiles": "O=S(=O)(O)C(F)(F)C(F)(F)C(F)(F)C(F)(F)F", "outcome": "inactive"}
{"smiles": "Clc1ccc(Cl)cc1", "outcome": "inactive"}
{"smiles": "Nn1cnnc1", "outcome": "inactive"}
{"smiles": "Cc1ccccc1[N+](=O)[O-]", "outcome": "inactive"}
{"smiles": "CCOP(=S)(OCC)SCSC(C)(C)C", "outcome": "inactive"}
{"smiles": "Cc1cc(-c2ccc(N)c(C)c2)ccc1N", "outcome": "inactive"}
{"smiles": "O=C(NC(=O)c1c(F)cccc1F)Nc1cc(Cl)c(OC(F)(F)C(F)F)c(Cl)c1", "outcome": "inactive"}
{"smiles": "N#Cc1ccc(N(CC(N)=O)CC(F)(F)F)cc1C(F)(F)F", "outcome": "inactive"}
{"smiles": "C[C@]12CCC(=O)C=C1CC[C@@H]1[C@@H]2CC[C@@]2(C)[C@H]1CC[C@]2(C)O", "outcome": "inactive"}
{"smiles": "CO/C=C(/C(=O)OC)c1ccccc1COc1cccc(C(F)(F)F)n1", "AC50": "6.81 µM (active)"}
{"smiles": "O=C(O)C(F)(F)C(F)(F)C(F)(F)C(F)(F)C(F)(F)F", "outcome": "inactive"}
{"smiles": "CCCCCCCCCC[N+](C)(C)CCCCCCCCCC", "outcome": "inactive"}
{"smiles": "ClC1=C(Cl)[C@]2(Cl)[C@@H]3[C@H]4C[C@H]([C@@H]5O[C@H]45)[C@@H]3[C@@]1(Cl)C2(Cl)Cl", "AC50": "13.3 µM (active)"}
{"smiles": "Clc1ccc(C(c2ccccc2Cl)C(Cl)(Cl)Cl)cc1", "note": "(stereo not given)", "AC50": "19.3 µM (active)"}
{"smiles": "Cc1ccccc1CO[C@@H]1C[C@@]2(C(C)C)CC[C@]1(C)O2", "outcome": "inactive"}
{"smiles": "Cc1ccccc1O", "outcome": "inactive"}
{"smiles": "Oc1ccc(C(c2ccc(O)cc2)(C(F)(F)F)C(F)(F)F)cc1", "AC50": "89.2 µM (active)"}
{"smiles": "CCCN(CCC)N=O", "outcome": "inactive"}
